# Compound activity from PubChem BioAssay.
# GLP1R ag = GLP-1 receptor (human) agonism. HEK293 GLP-1R CRE-luciferase, luminescence, 4-6 h; cells express a hypersensitive GLP-1R form. Potency, µM (series often up to 45.6 µM), hits mostly activators. 380,000 tested, 0.007% active. AID 624172. P43220
# Target sequence (P43220 whole entry, looked up): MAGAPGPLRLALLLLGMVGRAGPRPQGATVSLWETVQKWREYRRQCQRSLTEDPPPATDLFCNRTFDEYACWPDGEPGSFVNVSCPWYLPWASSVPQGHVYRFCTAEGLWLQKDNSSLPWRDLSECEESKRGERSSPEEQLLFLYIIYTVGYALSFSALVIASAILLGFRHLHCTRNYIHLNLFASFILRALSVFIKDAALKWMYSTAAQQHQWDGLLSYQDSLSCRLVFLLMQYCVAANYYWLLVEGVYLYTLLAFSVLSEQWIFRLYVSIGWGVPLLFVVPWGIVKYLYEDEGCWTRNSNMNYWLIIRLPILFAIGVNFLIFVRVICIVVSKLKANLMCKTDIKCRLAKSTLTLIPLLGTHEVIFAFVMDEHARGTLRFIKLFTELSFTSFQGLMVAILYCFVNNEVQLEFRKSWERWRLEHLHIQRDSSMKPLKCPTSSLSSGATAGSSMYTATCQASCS
# TGFb inhibitor = blocks TGF-b signaling; HepG2 CAGA-GFP TGF-b/SMAD3 reporter, GFP fluorescence, 18 h; TGF-beta stimulated, 500 pg/mL final; Potency, µM (highest dose often 46.1 µM), hits mostly inhibitors; 410,000 tested, 1.2% active; also: nearly all actives have a fitted effect of over 65% in size
#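 Cell-based qHTS in HEPG2 carrying a CAGA-GFP Smad reporter; compounds added before 500 pg/mL final TGF-beta, 18 h incubation at 37 degrees C, GFP fluorescence quantified per cell by imaging cytometry.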
# HepG2 viability = kills HepG2 cells in TGF-b inhibitor counter-screen; HepG2 CAGA-GFP viability, ATP luminescence, 18 h; Potency, µM (series often up to 46.1 µM), most hits filed as cytotoxic; 410,000 tested, 0.76% active; AID 588856
#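 CellTiter-Glo luminescence gave cytotoxicity after 18 hours at 37 degrees C. The cells were HepG2 CAGA-GFP in 1% FBS DMEM, stimulated with 500 pg/mL TGF-beta after compound addition. %Activity was normalised to no-cell wells (complete cell-killing) and DMSO (no toxicity), and curves were fitted and classified.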
# ATXN2 expr inh = ATXN2 expression inhibition. 360,000 tested, 0.72% active. HEK-293 ATXN2-luciferase reporter, luminescence, 24 h. Potency, µM (top dose mostly 57 µM), actives largely listed as inhibitors; also: nearly all actives have a fitted effect of over 55% in size
#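 ATXN2-luciferase reporter cells (luciferase flanked by upstream and downstream ATXN2 gene portions) were treated 24 h at 37 °C with compounds at up to 57 uM. SteadyGlo luminescence gave expression; GF-AFC fluorescence gave viability.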
# GLP-1R inv ag = inverse agonists of human GLP-1 receptor; 410,000 tested, 1.6% active; P43220; HEK293 GLP-1R CRE-luciferase, luminescence, 24 h; GLP-1R form is constitutively active; Potency, µM (titrated, usually from 38.3 µM), actives largely listed as inhibitors; also: nearly all actives have a fitted effect of over 55% in size
#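 qHTS in 1536-well format: reporter HEK293 cells expressing constitutive GLP-1R activity in DMEM + 10% Nu serum, 24 hr with compounds at 37 deg C, luminescence read after 12 min with detection reagent.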
# ATXN viability = viability counter-screen for ATXN expression inhibitors. S2 cells (HEK-293 line with an ATXN2-luciferase reporter) viability, CellTiter-Fluor protease fluorescence, 24 h. Potency, µM (top dose mostly 56.7 µM), most hits filed as cytotoxic. 400,000 tested, 0.49% active; also: nearly all actives have a fitted effect of over 40% in size
# Numbers stand for hits; - = inactive; ? = inconclusive; . = not tested or not shown; ! = not confirmed by another sample. Most compounds without a hit are left out; they make up all but 3.7% or so of the library. Calls follow the shape of the dose curve; as a rule, active = well fitted curve in the direction sought with a large enough effect; inconclusive = small, poorly fitted or top-dose-only effect, or another doubt; inactive = no such curve, though single readings can be large; an effect the other way counts as inactive or inconclusive.
SMILES,GLP1R ag,TGFb inhibitor,HepG2 viability,ATXN2 expr inh,GLP-1R inv ag,ATXN viability
Cc1ccc(CNC(=S)Nc2ccc(NS(=O)(=O)c3ccc(C)cc3)cc2)cc1,-,?,-,-,10µM,-
CC(CN1CCOCC1)C(Cc1ccccc1)(Cc1ccccc1)C(=O)N1CCCC1 (stereo not drawn),-,.,.,.,.,.
O=c1c2ccccc2c(C=NCCCN2CCOCC2)c(O)n1Cc1ccccc1,-,-,-,-,?,-
O=C(CCNS(=O)(=O)c1ccc(OC(F)(F)F)cc1)Nc1cccc(S(=O)(=O)N2CCCC2)c1,-,?,-,-,10µM,-
CCCCS/C(N)=N/N=C/c1cc(C)ccc1O,-,?,-,-,10µM,-
O=C1C=CC(=C(c2ccc(O)cc2)c2ccc(O)cc2)C=C1,-,?,10µM,?,5.6µM,16µM
COc1ccc(NC(=O)c2nn(C)c3c2CSc2ccc(C)cc2-3)cc1OC,.,-,11µM,-,?,-
Cc1cc(OCC(O)CN2CCN(c3ccccn3)CC2)cc(C)c1Cl (stereo not drawn),-,-,-,-,11µM,-
Cc1cc(C(Br)(Br)Br)nc2ccccc12,.,?,11µM,.,.,.
Cc1ccnc2c(Cl)ccc(Cl)c12,.,-,-,.,.,.
CCOC(=O)c1cccc(N2C(=O)C3C4C=CC(CC4)C3C2=O)c1 (stereo not drawn),-,-,-,-,3.2µM,-
COc1cc(C=O)cc(OC)c1[N+](=O)[O-],.,-,-,.,.,.
OC(CBr)C[n+]1cc(Br)cc2ccccc21 (stereo not drawn),.,-,-,.,.,.
CN(C)CCCNc1nc2sc3c(c2c(=O)n1CCc1ccccc1)CCCCC3,-,-,-,-,3.2µM,?
O=C(Nc1ccccc1Cl)c1ccccc1Oc1ccc(C(F)(F)F)cc1[N+](=O)[O-],-,-,-,-,7.08µM,-
COc1ccc(NC(=O)Cn2nc(C)c3c(C)n(-c4ccccc4)nc3c2=O)cc1OC,.,-,-,-,-,?
CCC(=O)N1CCCc2cc(S(=O)(=O)N3CCC(C(=O)Nc4ccc(F)c(F)c4)CC3)ccc21,.,?,-,?,11µM,-
Cc1cccc(NC(=S)NCC(C)CSc2ccc(Cl)cc2)c1 (stereo not drawn),-,13µM,14µM,.,?,-
Cc1nn2c(N3CCCC3)c3c(nc2c1-c1ccccc1)CCC3,-,-,-,-,-,?
O=S(=O)(c1ccc(C(F)(F)F)cc1)N1CCN(c2nc(-c3ccccc3)nc3ccccc23)CC1,.,-,-,.,.,.
CC(=O)OCCNc1cc(N2CCN(C)CC2)c2noc3c2c1C(=O)c1ccccc1-3,-,-,-,?,-,-
Oc1ccc(Nc2nc3ccccc3nc2Nc2ccc(O)cc2)cc1,-,11.2µM,-,?,-,?
CN(C)Cc1cc(C(F)(F)F)ccc1C(O)(c1ccccc1)c1ccccc1,-,?,-,-,8.9µM,?
COc1ccccc1N(C)S(=O)(=O)c1ccc(C(=O)NNC(=O)c2ccccc2O)cc1,-,-,-,?,?,?
CN1CCN(c2nc(-c3ccc(Cl)s3)cs2)CC1,-,-,-,-,-,-
SMILES,GLP1R ag,TGFb inhibitor,HepG2 viability,ATXN2 expr inh,GLP-1R inv ag,ATXN viability
COc1ccccc1NC(=O)Nc1nc(CC(=O)Nc2cc(F)ccc2F)cs1,-,-,-,-,5.6µM,-
CCOc1ccc2[nH]c3c(N4CCc5ccccc5C4)ncnc3c2c1,-,?,-,-,?,?
CN(C)CCNC(=O)c1cccc2ccc(-c3ccc(-c4ccccc4)cc3)nc12,-,-,-,-,?,26.7µM
CCN=c1scc(-c2ccccc2)n1/N=C/c1ccccn1,-,-,-,?,3.16µM,?
CC(=O)Nc1ccc(S(=O)(=O)N2CC3(C)CC2CC(C)(C)C3)cc1 (stereo not drawn),-,-,-,-,?,-
CC1CC=CC2C1C(=O)N(Cc1ccccc1)C2c1ccc(/C=C/c2ccccc2)cc1F (stereo not drawn),.,-,-,.,.,.
CSC1(SC2=NCCN2)SC2(NCCN2)S1,-,13µM,-,?,?,?
Cc1ccc(-n2nc(C)c3c(C)c(CCC(=O)NCc4ccccc4Cl)c(C)nc32)cc1,.,.,-,.,-,.
O=C1Nc2ccc([N+](=O)[O-])cc2OC1CCN1CCN(c2ccccc2)CC1 (stereo not drawn),-,-,-,-,11.2µM,-
COc1ccc(OC)c(/C=C/c2cc3ccccc3cn2)c1,.,?,-,.,.,.
CN(C)c1ccc(C2=Cc3ccccc3C2)cc1,.,?,-,.,.,.
COc1ccc(NC(=S)N(CCc2c(C)[nH]c3ccc(C)cc23)Cc2ccco2)cc1,-,-,-,-,?,?
O=C(CCc1ccccc1)c1ccc2c(c1)OCCCO2,-,?,-,-,-,-
COc1ccc(-c2cc(C)no2)cc1S(=O)(=O)N1CCN(c2ccccc2F)CC1,-,-,-,-,10µM!,-
NC(=O)C[C@@H](N)C(=O)O,-,.,.,.,.,-
O=C(NCC1Cc2cc(-c3cncnc3)cc(Cl)c2O1)c1cccc(Cn2cccn2)c1 (stereo not drawn),.,.,.,.,.,-
CCc1cc2c(=O)[nH]c(-c3ccccn3)nc2s1,-,5µM,-,?,?,5.6µM
CNc1ncnc(Sc2nc(N)nc3nc[nH]c23)c1[N+](=O)[O-],-,?,-,?,-,?
O=C(NCCc1ccccc1)c1ccc2c(c1)nc1n2CCOC1,.,-,-,.,8.9µM,.
CN(C)CC[C@H](c1ccc(Br)cc1)c1ccccn1,.,.,.,.,.,-
Cc1c(O)ccc(/C=N/Nc2nc(-c3cccnc3)nc3ccccc23)c1O,-,?,6.3µM,.,10µM,?
CN(C)C(=S)SC(=S)N(C)C,-,.,.,2.51µM,.,2.51µM
CC(C)CCNC(=O)c1ccc2c(c1)nc1n2CCCCC1,.,-,-,.,6.3µM,.
CCN1C(=O)[C@H]2[C@@H](c3ccc(-c4cccc(Cl)c4)cc3)N[C@@](C)(C(=O)OC)[C@H]2C1=O,-,-,-,-,11µM,-
COc1ccc(C2c3ccc4ccccc4c3Oc3ncn(CCO)c(=N)c32)cc1 (stereo not drawn),-,-,-,?,?,?
C/C(=N\NC(=O)CCCNc1ccc(C)cc1)c1ccccn1,-,-,-,28µM,?,-
O=C(Nc1cccc(-c2cn3cccnc3n2)c1)c1cc(Br)ccc1Cl,.,-,-,-,-,-
